Assay results from PubChem BioAssay (NCATS).
Results filed as inconclusive are left out. Entries that show only a call come without a potency. The source made the active and inactive calls. The call rests on the fitted dose curve; in most records, active means well fitted inhibition curve with a large enough effect; inconclusive means small, poorly fitted or top-dose-only effect; inactive means no such curve, though single readings can be large or run the other way.

Tested on: Zika virus NS2B-NS3 protease (linked construct)
Assay: Primary screen NINDS Rhodamine qHTS for Zika virus inhibitors (AID 1347160); further: nearly all actives have a fitted effect of over 55% in size
Details: purified NS2B-NS3 protease, Rhodamine110 substrate fluorescence; series mostly up to 57.1 µM
Procedure, shortened: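 Single-chain NS2B-NS3 protease, 25 nM, pH 8.0; compounds preincubated 15 min. Activity: Rhodamine110 release from 1.5 microM substrate over 15 min, room temperature, data fitted to 4-parameter Hill.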
In the case of CNS(=O)(=O)CCc1ccc2[nH]cc(C3CCN(C)CC3)c2c1, the outcome is reported as “inactive”.
With O=C(NCC1CN(c2ccc(N3CCOCC3=O)cc2)C(=O)O1)c1ccc(Cl)s1 (stereo not drawn) the outcome was “inactive”.
With CC(C(=O)O)c1ccc2c(c1)CC(=O)c1ccccc1S2 (stereo not drawn) the outcome was “inactive”.
In the case of COc1cc2c(Nc3ccc(Br)cc3F)ncnc2cc1OCC1CCN(C)CC1, the outcome is reported as “inactive”.

Tested on: not listed separately
Assay: Confirmatory screen NINDS Rhodamine qHTS for Zika virus inhibitors (AID 1347161); further: nearly all actives have a fitted effect of over 60% in size; further: potency means the concentration at half of the fitted maximal effect
Details: purified enzyme assay, Rhodamine110 substrate fluorescence, 15 min; series mostly up to 114 µM
Procedure, shortened: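 Purified linked NS2B-NS3 protease (NS2B hydrophilic domain joined to NS3 protease by flexible linker), 25 nM in 10 mM Tris-HCl pH 8.0, 0.01% Tween 20. Compounds titrated, 15 min preincubation at room temperature; 1.5 microM Rhodamine110 substrate, FITC fluorescence change over 15 min.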
With Nc1nc(N)c2nc(CNc3ccc(C(=O)NC(CCC(=O)O)C(=O)O)cc3)cnc2n1 (stereo not drawn) the Potency was 55.3 µM (active).
In the case of COc1ccc(-c2ccc3cc(C(=O)O)ccc3c2)cc1C12CC3CC(CC(C3)C1)C2, the Potency is reported as “inactive”.
For COc1cc(NCc2ccc3nc(N)nc(N)c3c2C)cc(OC)c1OC, the Potency was “inactive”.
With CNC(=O)c1cc(Oc2ccc(NC(=O)Nc3ccc(Cl)c(C(F)(F)F)c3)cc2)ccn1 the Potency was 25.5 µM (active).
